The full data set covers some 7,900 targets. This sample favours those with a hit. About 0.6% of all pairs of compound and target were hits. Unmarked numbers belong to inactive results.
Columns and labels:
Experiment in all cases: log2 fold change, soluble protein after heating vs DMSO (PISA); higher = thermal stabilisation; K562 cells, 10 uM, 30 min; active = over 0.2 and 3.5 SD of the protein, either way, in both replicates (recomputed)
erlotinib = compound: C#Cc1cccc(Nc2ncnc3cc(OCCOC)c(OCCOC)cc23)c1 [erlotinib]
Method in brief: (§1)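 Quantification of soluble protein used TMTpro 16plex LC-MS/MS, with channel sums equalised. Samples were the supernatant after 21,000xg for 90 min of pooled aliquots from K562 cells (2×10^6 cells/mL) treated with 10 μM compound for 30 min, heated for 3 min over 48°C-58°C, and extracted in PBS with 0.5% NP-40 at 4°C. Values, from duplicates, describe thermal stability against control samples on a log2 fold-change scale.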

[1] = compound: C/C(=N\NC(=O)C1=CC(=CC=C1)S(=O)(=O)N2CCOCC2)/C3=C(C=CC(=C3)Cl)O
Method in brief: as §1

[2] = compound: C1=CC(=C(C=C1Cl)C2=NC3=NC=CN=C3C(=N2)NC4=CC=NC=C4)F
Method in brief: as §1

[3] = compound: C1=CC(=CC=C1C2=NC3=C(N2)C=C(C=C3)C(=O)N)OC4=CC=C(C=C4)Cl
Method in brief: as §1

[4] = compound: C1=CC2=C(C=CC(=C2)/C=C\3/C(=O)NC(=NCC4=CC=CS4)S3)N=C1
Method in brief: as §1

[5] = compound: C1=CC2=NC=CN=C2C=C1/C=C/3\C(=O)NC(=O)S3
Method in brief: as §1

[6] = compound: C1=CC=C(C=C1)C2=NC(=C(N2)C3=CC=NC=C3)C4=CC(=C(C=C4)Cl)O
Method in brief: as §1

[7] = compound: C1=CC=C2C(=C1)C3=NNC4=CC=CC(=C43)C2=O
Method in brief: as §1

[8] = compound: C1CCN(C1)C(=O)NC2=CC=CC(=C2)NC3=NC=C(C(=N3)NCCC4=CN=CN4)Br
Method in brief: as §1

[9] = compound: C1CN(CCC1(CC2=CC=C(C=C2)Cl)N)C3=NC=NC4=C3C=CN4
Method in brief: as §1

IRAK-1-4 Inhibitor I = compound: C1COCCN1CCN2C3=CC=CC=C3N=C2NC(=O)C4=CC(=CC=C4)[N+](=O)[O-] [IRAK-1-4 Inhibitor I]
Method in brief: as §1

ibrutinib = compound: C=CC(=O)N1CCC[C@@H](n2nc(-c3ccc(Oc4ccccc4)cc3)c3c(N)ncnc32)C1 [ibrutinib]
Method in brief: as §1

[10] = compound: CC(=O)c1cnc2ccc(-c3cc(Cl)c(O)c(Cl)c3)nc2c1N[C@H]1CC[C@H](CN(C)C)CC1
Method in brief: as §1

ralimetinib = compound: CC(C)(C)Cn1c(N)nc2ccc(-c3[nH]c(C(C)(C)C)nc3-c3ccc(F)cc3)nc21 [ralimetinib]
Method in brief: as §1

[11] = compound: CC(C)(O)CC(=O)NCCn1ccc2ncnc(Nc3ccc(Oc4cccc(C(F)(F)F)c4)c(Cl)c3)c21
Method in brief: as §1

[12] = compound: CC(C)C1=C2N=C(C=C(N2N=C1)NCC3=CC=CC=C3)NCCCCCCN
Method in brief: as §1

[13] = compound: CC(C)C[C@@H](C=O)NC(=O)[C@H](CC(C)C)NC(=O)[C@H](CC(C)C)NC(=O)OCc1ccccc1
Method in brief: as §1

pinometostat = compound: CC(C)N(C[C@H]1O[C@@H](n2cnc3c(N)ncnc32)[C@H](O)[C@@H]1O)[C@H]1C[C@@H](CCc2nc3cc(C(C)(C)C)ccc3[nH]2)C1 [pinometostat]
Method in brief: as §1

[14] = compound: CC1=C(C(CC(=O)N1)C2=CC=C(C=C2)C(F)(F)F)C(=O)NC3=C(C=C4C(=C3)C=NN4)F
Method in brief: as §1

[15] = compound: CC1=C(C2=C(C=C1)C(=O)C3=CC=CC=C3N2CCCN)C
Method in brief: as §1

Sequence of UniProt P78356 (P78356 whole entry, looked up): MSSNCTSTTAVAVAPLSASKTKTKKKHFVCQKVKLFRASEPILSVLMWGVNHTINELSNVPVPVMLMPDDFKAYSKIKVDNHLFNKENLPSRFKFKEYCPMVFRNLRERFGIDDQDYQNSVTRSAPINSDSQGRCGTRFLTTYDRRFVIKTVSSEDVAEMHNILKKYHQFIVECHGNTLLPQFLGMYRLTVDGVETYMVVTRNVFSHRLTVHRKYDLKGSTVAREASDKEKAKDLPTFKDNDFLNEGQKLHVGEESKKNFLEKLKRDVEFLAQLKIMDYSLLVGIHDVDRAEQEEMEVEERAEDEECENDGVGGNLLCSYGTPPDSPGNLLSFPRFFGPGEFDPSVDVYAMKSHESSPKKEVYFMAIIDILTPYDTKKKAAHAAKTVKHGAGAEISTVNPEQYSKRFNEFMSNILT
Sequence of UniProt Q86YH6 (Q86YH6 whole entry, looked up): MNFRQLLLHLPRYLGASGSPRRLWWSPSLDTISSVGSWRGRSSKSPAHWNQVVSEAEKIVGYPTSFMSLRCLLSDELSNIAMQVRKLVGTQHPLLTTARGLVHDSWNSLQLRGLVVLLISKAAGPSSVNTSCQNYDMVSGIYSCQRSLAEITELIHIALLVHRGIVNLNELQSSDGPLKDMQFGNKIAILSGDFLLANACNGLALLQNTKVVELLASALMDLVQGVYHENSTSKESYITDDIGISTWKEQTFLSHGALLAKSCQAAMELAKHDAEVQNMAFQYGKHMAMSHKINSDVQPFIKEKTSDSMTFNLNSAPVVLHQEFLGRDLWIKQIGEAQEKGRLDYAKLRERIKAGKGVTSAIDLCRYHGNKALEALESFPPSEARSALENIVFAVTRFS
Sequence of UniProt Q7RTV0 (Q7RTV0 whole entry, looked up): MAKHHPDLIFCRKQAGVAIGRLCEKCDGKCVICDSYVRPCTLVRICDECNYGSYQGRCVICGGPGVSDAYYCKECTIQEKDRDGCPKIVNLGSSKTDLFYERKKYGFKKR
Sequence of UniProt Q6P4A8 (Q6P4A8 whole entry, looked up): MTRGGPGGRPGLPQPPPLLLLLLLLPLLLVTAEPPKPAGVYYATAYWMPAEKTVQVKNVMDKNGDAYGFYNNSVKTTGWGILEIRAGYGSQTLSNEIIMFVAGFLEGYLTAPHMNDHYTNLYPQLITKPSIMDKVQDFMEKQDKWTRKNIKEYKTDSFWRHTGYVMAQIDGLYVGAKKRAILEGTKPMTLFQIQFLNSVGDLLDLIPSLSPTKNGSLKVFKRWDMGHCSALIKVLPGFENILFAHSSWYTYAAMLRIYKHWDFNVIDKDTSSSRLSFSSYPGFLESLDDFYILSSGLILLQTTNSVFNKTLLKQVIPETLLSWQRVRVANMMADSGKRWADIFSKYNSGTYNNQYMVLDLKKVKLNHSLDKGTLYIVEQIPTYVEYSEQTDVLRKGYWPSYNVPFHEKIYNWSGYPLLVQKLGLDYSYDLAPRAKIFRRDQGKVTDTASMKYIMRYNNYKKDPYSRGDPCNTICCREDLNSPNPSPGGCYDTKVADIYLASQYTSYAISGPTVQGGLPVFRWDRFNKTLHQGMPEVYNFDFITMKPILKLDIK
Sequence of UniProt Q9Y244 (Q9Y244 whole entry, looked up): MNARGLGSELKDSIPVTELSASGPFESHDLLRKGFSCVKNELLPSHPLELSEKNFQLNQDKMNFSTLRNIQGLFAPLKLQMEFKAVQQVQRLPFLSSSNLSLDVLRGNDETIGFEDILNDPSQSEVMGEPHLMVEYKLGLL
Sequence of UniProt Q92968 (Q92968 whole entry, looked up): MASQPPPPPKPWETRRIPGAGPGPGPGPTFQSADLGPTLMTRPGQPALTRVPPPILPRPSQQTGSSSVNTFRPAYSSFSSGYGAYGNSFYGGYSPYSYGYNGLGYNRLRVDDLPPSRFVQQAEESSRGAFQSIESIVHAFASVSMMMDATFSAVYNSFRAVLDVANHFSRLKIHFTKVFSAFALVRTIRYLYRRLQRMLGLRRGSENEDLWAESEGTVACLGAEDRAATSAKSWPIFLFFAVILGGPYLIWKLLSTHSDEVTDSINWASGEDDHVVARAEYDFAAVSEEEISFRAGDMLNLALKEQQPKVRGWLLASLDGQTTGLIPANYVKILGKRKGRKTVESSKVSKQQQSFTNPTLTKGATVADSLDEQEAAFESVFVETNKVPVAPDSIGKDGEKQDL
Sequence of UniProt Q8N8N7 (Q8N8N7 whole entry, looked up): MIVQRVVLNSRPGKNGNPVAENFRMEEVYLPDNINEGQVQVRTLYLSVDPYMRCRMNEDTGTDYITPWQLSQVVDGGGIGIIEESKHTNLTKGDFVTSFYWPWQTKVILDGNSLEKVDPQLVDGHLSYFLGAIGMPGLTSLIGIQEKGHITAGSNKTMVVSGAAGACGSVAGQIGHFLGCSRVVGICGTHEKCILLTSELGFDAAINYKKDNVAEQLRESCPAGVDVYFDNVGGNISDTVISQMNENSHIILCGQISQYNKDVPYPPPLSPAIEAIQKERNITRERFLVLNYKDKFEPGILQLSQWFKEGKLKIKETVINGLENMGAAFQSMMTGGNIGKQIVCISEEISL
Sequence of UniProt Q8TAP8 (Q8TAP8 whole entry, looked up): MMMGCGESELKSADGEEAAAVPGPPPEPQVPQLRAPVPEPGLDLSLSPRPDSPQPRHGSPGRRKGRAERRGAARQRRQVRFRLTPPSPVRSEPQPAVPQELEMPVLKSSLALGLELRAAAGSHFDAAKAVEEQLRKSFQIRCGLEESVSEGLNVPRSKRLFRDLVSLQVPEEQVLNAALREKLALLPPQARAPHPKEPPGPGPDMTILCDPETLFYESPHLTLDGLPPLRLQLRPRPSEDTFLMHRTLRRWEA
Sequence of UniProt P48556 (P48556 whole entry, looked up): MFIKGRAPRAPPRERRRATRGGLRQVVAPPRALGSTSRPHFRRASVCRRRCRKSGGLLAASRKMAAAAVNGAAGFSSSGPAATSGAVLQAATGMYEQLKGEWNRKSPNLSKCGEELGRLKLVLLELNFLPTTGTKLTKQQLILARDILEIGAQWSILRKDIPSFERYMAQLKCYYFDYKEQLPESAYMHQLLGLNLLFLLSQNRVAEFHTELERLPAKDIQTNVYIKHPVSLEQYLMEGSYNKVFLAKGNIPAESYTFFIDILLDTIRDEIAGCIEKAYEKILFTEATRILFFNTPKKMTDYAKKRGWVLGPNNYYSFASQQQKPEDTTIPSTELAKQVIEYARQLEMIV
Sequence of UniProt Q14671 (Q14671 whole entry, looked up): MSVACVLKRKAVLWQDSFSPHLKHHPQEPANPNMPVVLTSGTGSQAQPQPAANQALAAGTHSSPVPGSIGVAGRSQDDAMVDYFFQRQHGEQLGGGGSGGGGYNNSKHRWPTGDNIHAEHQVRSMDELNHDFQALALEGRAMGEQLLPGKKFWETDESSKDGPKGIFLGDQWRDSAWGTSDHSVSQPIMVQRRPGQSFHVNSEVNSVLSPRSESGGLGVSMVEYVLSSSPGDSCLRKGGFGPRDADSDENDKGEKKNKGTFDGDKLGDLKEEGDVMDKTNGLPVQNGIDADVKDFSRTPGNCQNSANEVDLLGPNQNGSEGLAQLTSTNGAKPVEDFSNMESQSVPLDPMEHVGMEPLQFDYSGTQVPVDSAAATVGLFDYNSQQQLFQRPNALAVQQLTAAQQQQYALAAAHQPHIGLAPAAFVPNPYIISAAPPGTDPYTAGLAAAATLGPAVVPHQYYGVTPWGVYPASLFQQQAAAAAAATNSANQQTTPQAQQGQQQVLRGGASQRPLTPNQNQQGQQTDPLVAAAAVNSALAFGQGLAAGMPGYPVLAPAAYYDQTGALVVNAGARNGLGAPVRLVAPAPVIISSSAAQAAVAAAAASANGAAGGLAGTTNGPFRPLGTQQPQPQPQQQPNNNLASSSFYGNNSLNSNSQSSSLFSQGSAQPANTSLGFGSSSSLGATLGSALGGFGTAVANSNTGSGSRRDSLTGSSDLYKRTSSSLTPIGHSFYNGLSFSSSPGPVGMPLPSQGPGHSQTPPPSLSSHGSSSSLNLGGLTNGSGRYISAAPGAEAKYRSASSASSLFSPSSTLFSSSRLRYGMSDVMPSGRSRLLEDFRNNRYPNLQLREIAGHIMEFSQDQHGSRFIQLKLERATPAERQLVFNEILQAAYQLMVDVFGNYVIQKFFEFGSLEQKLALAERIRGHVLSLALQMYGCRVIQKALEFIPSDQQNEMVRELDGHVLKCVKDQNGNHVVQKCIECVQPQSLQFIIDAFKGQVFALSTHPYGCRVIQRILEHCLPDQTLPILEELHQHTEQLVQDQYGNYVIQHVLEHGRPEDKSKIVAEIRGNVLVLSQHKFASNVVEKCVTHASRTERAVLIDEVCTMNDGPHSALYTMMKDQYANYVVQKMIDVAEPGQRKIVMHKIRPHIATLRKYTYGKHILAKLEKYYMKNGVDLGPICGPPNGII
Sequence of UniProt Q9H5K3 (Q9H5K3 whole entry, looked up): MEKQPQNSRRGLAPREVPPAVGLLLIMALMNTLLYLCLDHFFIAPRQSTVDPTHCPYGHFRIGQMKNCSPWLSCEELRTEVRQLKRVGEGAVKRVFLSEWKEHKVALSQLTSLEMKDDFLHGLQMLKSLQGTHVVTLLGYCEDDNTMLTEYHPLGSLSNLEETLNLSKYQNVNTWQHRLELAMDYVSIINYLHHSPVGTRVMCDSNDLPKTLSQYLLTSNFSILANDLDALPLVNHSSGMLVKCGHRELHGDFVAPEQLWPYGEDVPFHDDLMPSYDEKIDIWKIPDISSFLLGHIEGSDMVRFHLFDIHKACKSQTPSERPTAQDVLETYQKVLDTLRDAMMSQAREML
Sequence of UniProt Q9BRP1 (Q9BRP1 whole entry, looked up): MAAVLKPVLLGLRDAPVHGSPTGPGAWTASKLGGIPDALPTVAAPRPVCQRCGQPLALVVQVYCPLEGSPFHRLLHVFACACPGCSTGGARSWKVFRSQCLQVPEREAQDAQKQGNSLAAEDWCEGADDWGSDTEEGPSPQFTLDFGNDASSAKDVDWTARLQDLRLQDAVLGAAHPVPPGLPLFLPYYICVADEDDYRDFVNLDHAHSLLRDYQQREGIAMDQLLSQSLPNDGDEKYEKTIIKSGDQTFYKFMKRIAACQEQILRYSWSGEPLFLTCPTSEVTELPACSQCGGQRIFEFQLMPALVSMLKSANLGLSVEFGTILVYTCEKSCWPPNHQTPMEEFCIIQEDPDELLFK

| Target | log2 fold change (erlotinib) | log2 fold change [1] | log2 fold change [2] | log2 fold change [3] | log2 fold change [4] | log2 fold change [5] | log2 fold change [6] | log2 fold change [7] | log2 fold change [8] | log2 fold change [9] | log2 fold change (IRAK-1-4 Inhibitor I) | log2 fold change (ibrutinib) | log2 fold change [10] | log2 fold change (ralimetinib) | log2 fold change [11] | log2 fold change [12] | log2 fold change [13] | log2 fold change (pinometostat) | log2 fold change [14] | log2 fold change [15] |
| --- | --- | --- | --- | --- | --- | --- | --- | --- | --- | --- | --- | --- | --- | --- | --- | --- | --- | --- | --- | --- |
| PDSS2 (UniProt Q86YH6) | 0.029 | -0.011 | -0.04 | 0.012 | 0.053 | -0.025 | 0.026 | -0.006 | 0.061 | 0.073 | 0.1 | 0.074 | 0.058 | -0.059 | -0.089 | -0.085 | 0.054 | -0.017 | -0.438 (active) | -0.022 |
| PHF5A (UniProt Q7RTV0) | 0.008 | -0.005 | 0.03 | -0.034 | -0.049 | 0.017 | -0.03 | -0.05 | -0.02 | 0.022 | 0.02 | 0.001 | 0.008 | 0 | 0.088 | 0.242 (active) | -0.073 | -0.073 | 0.011 | 0.109 |
| PSMC6 (UniProt P62333) | -0.06 | -0.074 | -0.006 | 0.011 | -0.031 | -0.037 | 0.015 | 0.014 | 0.034 | -0.008 | -0.026 | 0 | 0.044 | 0.019 | 0.093 | 0.077 | -0.206 | 0.01 | 0.075 | -0.01 |
| PPIL4 (UniProt Q8WUA2) | 0.011 | 0.056 | -0.049 | 0.043 | -0.023 | 0 | 0.04 | -0.009 | -0.06 | -0.044 | -0.102 | 0.013 | -0.27 (active) | 0.101 | 0.04 | -0.114 | -0.065 | 0.055 | 0.002 | 0.066 |
| PDCD2L (UniProt Q9BRP1) | -0.051 | 0.226 | 0.128 | 0.03 | 0.006 | -0.03 | -0.078 | -0.001 | -0.071 | -0.036 | -0.034 | -0.006 | 0.07 | 0.047 | -0.115 | 0.078 | 0.042 | 0.007 | 0.065 | 0.041 |
| PTGR2 (UniProt Q8N8N7) | -0.015 | -0.027 | 0.016 | -0.023 | 0.365 | -0.01 | 0.062 | 0.056 | -0.023 | 0.131 | 0 | 0.321 | -0.328 | -0.016 | -0.042 | 0.121 | 0.001 | 0.074 | 0.005 | 0.011 |
| PSMD8 (UniProt P48556) | -0.045 | -0.096 | -0.046 | 0.023 | -0.027 | -0.031 | 0.036 | 0.039 | 0.055 | -0.031 | -0.058 | -0.033 | 0.076 | -0.012 | 0.022 | 0.016 | -0.194 | 0.031 | 0.051 | -0.014 |
| POMK (UniProt Q9H5K3) | -0.091 | -0.007 | 0.019 | 0.005 | -0.01 | 0.071 | 0.005 | -0.019 | 0.006 | 0.005 | 0.046 | -0.036 | -0.042 | 0.032 | -0.024 | -0.23 | 0.027 | 0.094 | -0.009 | 0.042 |
| PPP1R35 (UniProt Q8TAP8) | 0.137 | -0.064 | -0.038 | 0.029 | 0.01 | 0.034 | 0.021 | -0.031 | 0.009 | 0.001 | -0.055 | -0.057 | -0.069 | -0.007 | -0.026 | -0.049 | 0.036 | -0.021 | 0.049 | -0.049 |
| PEX11B (UniProt O96011) | 0.016 | 0.058 | 0.162 | -0.001 | 0.056 | 0.087 | 0.142 | -0.012 | -0.097 | 0.041 | 0.025 | 0.04 | 0.032 | 0.005 | 0.008 | 0.075 | -0.058 | -0.031 | 0.055 | 0.012 |
| PEX13 (UniProt Q92968) | 0.026 | 0.03 | 0.026 | 0.009 | 0.048 | 0.073 | -0.01 | 0.005 | 0.038 | 0.036 | 0.053 | -0.067 | -0.011 | 0.062 | -0.193 | -0.201 | 0.036 | -0.032 | 0.003 | 0.024 |
| PLBD1 (UniProt Q6P4A8) | 0.05 | -0.008 | 0.024 | 0.037 | 0.09 | 0.024 | 0.036 | -0.01 | 0.037 | 0.009 | 0.033 | -0.002 | 0.025 | -0.077 | 0.036 | -0.012 | -0.015 | 0.057 | -0.019 | 0.02 |
| PIP4K2B (UniProt P78356) | 0.16 | -0.022 | 0.082 | -0.083 | 0.017 | 0.244 | 0.104 | 0.096 | 0.13 | 0.037 | 0.254 | 0.01 | 0.856 (active) | 0.005 | -0.149 | 0.033 | -0.034 | -0.014 | -0.11 | 0.065 |
| PUM1 isoform 3 (UniProt Q14671) | -0.023 | 0 | 0.04 | 0.034 | 0.047 | 0.003 | -0.013 | 0.003 | -0.057 | 0.028 | 0.004 | 0.02 | -0.097 | 0.013 | -0.022 | -0.059 | 0.02 | 0.023 | 0.006 | 0.063 |
| POMP (UniProt Q9Y244) | 0.003 | -0.018 | 0.373 (active) | 0.015 | -0.073 | 0.086 | -0.018 | 0.003 | 0.061 | -0.034 | 0.029 | -0.002 | -0.002 | -0.022 | -0.033 | 0.009 | -0.002 | -0.023 | 0.076 | -0.053 |
